KCNQ2 inh – rat KCNQ2 potassium channel inhibitors, primary screen, cell-based, CHO-K1, FluxOR thallium flux, B-score | Potassium voltage-gated channel subfamily KQT member 2 (Rattus norvegicus), O88943 | 20 min; stronger effect = lower value | B-score at 10 µM | 310,000 compounds, 1.1% hits | AID 2156, 2009;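 active = fluorescence ratio B-score at most minus 3 library SDs, with starting brightness B-score within 2 library SDs, cut at about -5.5 in these data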
KCNQ2 enhance – potentiators of rat KCNQ2 potassium channel. AID 2239, 2010. B-score at 10 µM. 310,000 compounds, 0.54% hits. CHO-K1 KCNQ2, FluxOR thallium flux fluorescence; stronger effect = higher value;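 active = fluorescence ratio B-score at least 3 SD of library B-scores, with initial fluorescence B-score within 3 of them, cut at about 5.3 in these data; same plate scores as AID 2156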;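 note: B-score of peak minus minimum over baseline fluorescence ratio after K+ and Tl+ stimulus; positive B-score means potentiation of KCNQ2 with more thallium influx and brighter signal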
Kir21 conf inh – mouse Kir2.1 channel blockers, retest, confirmation, cell-based, FluxOR thallium flux, duplicate; Kir2.1-expressing cells, FluxOR thallium flux fluorescence; stronger effect = lower value; 2,300 compounds, 41% hits; shares compounds with KCNQ2 enhance; AID 2032, 2009; Tl flux remaining, % of negative control (stronger effect = lower value), % at 10 µM;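 active = Primary-screen hit whose thallium flux fell at least 3 control SD below untreated wells in both duplicates, with normal baseline fluorescence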;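 note: 0% = blank wells without stimulus and 100% = stimulated no-compound controls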
Target sequence (P35561 whole entry, looked up): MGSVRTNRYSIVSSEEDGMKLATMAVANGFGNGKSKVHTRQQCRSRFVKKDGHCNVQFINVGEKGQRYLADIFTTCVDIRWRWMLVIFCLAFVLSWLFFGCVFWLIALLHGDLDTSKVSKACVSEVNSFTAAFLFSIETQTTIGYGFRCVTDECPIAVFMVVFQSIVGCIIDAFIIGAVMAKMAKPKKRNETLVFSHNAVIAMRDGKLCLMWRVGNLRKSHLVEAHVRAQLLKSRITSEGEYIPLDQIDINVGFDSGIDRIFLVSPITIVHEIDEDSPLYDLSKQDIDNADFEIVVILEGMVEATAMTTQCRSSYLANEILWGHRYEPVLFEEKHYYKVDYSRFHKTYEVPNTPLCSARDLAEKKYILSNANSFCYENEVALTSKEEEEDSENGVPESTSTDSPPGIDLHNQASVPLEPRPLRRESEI
HEK293 Tl flux – counter-screen for Kir2.1 inhibitors: effect in parental HEK293 cells | shares compounds with KCNQ2 enhance | FluxOR thallium flux fluorescence; 0% = unstimulated blank wells | FluxOR signal as % of negative control (100 = no effect), % at 10 µM | 2,300 compounds, 19% hits | AID 2105;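 active = dye signal at least 3 control SD above or below untreated wells in both duplicates, raw fluorescence within 3, either direction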;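 note: percent is based on the flux ratio of peak minus minimum fluorescence over baseline F0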
CHO-K1 Tl ctr – nonspecific thallium flux increase in parental CHO-K1, confirmation, counter-screen for KCNQ2 potentiator project, cell-based, FluxOR thallium flux, duplicate; shares compounds with KCNQ2 enhance; parental CHO-K1 cells, FluxOR thallium flux fluorescence; zero = vehicle mean+3SD, 100% = vehicle-minus-blank window; 1,200 compounds, 43% hits; activity increase over 3SD of controls, % at 10 µM;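 active = signal rise of at least 3 SD above the untreated control mean, in both duplicate wells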;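 note: counter screen of KCNQ2 potentiator hits so any rise reflects channel-independent effects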
KCNQ1 pot spec – human KCNQ1 channel potentiation off-target, confirmation, selectivity assay for KCNQ2 potentiator project, cell-based, CHO, FluxOR thallium flux. activation over 3SD threshold, % at 10 µM. shares compounds with KCNQ2 enhance. 1,200 compounds, 28% hits. CHO KCNQ1 stable, FluxOR thallium flux fluorescence; beyond 3SD, as % of vehicle-control signal;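 active = fluorescence ratio rise of at least 3 SD of vehicle wells above their mean, in both replicate wells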;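 note: 0% = vehicle mean plus 3 SD and 100% = vehicle minus unstimulated blank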
KCNQ2 pot conf – rat KCNQ2 channel potentiators, confirmation, cell-based, CHO, FluxOR thallium flux, duplicate | shares compounds with KCNQ2 enhance | CHO-KCNQ2 cells, FluxOR thallium flux fluorescence | potentiation, less the hit threshold, % at 10 µM | 1,200 compounds, 68% hits | AID 2287, 2010;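 active = fluorescence ratio rising 3 SD or more over the vehicle control mean in both replicates, plus primary screen hit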;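 note: peak minus minimum thallium fluorescence divided by baseline after K/Tl stimulus; 0% = vehicle mean plus 3 SD and 100% = vehicle minus unstimulated blank difference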
Kir21 spec – mouse Kir2.1 channel activation off-target, confirmation, selectivity assay for KCNQ2 potentiator project, cell-based, HEK293, FluxOR thallium flux; shares compounds with KCNQ2 enhance; HEK293 Kir2.1, FluxOR thallium flux fluorescence; activity over 3SD threshold, % at 10 µM; 1,200 compounds, 2% hits; AID 2345, 2010;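 active = fluorescence ratio rise of at least 3 SD above the vehicle-control mean, seen in both replicates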;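 note: 0% = vehicle mean plus 3 SD and 100% = vehicle minus no-stimulus blank window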
KCNQ2 W236L pot – potentiators of retigabine-insensitive KCNQ2 W236L, mechanism study for KCNQ2 potentiator project, cell-based, rat KCNQ2 W236L, CHO, automated patch clamp. shares compounds with KCNQ2 enhance. automated patch clamp current. 940 compounds, 10% hits. current increase over 3SD of negative controls (%), stronger effect = higher value, % at 25 µM;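 active = current increase at least 3 SD of the untreated controls above them in both duplicate recordings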
* marks the source's active call; other numbers are inactive results; i = inactive; . = no result given. In the library only some 1.6% were active in any assay of this set; here they are far more common.

SMILES | KCNQ2 inh | KCNQ2 enhance | Kir21 conf inh | HEK293 Tl flux | others
O=[N+]([O-])c1ccc(NC(=S)NCc2ccc(F)cc2)cc1 | i | 20.8* | . | . | CHO-K1 Tl ctr=-6.8;KCNQ1 pot spec=10.9*;KCNQ2 pot conf=42.0*;Kir21 spec=-50.5;KCNQ2 W236L pot=i
CCCCNC(=O)COC(=O)CCC(=O)c1ccc(Cl)cc1 | i | . | . | .
COC(=O)CCSc1nc(N2CCOCC2)c2c(c1C#N)CC(C)(C)OC2 | i | 1.84 | . | .
CC1CCN(C(=O)COc2ccc3ccccc3c2Br)CC1 | i | 16.2* | i | i | CHO-K1 Tl ctr=-0.8;KCNQ1 pot spec=-10.9;KCNQ2 pot conf=31.7*;Kir21 spec=-38.3;KCNQ2 W236L pot=i
CC1CCC(NC(=O)C2CCN(c3c4c(nc5ncnn35)CCC4)CC2)CC1 (stereo not drawn) | i | 1.84 | . | .
COc1ccc(/C(C)=N/Nc2ccc(C(=O)O)cc2)c(OC)c1 | i | . | . | .
Cc1cc(C)cc(OCC(=O)OCC(=O)N(C)CC(=O)Nc2ccc(F)cc2)c1 | i | 8.35* | i | i | CHO-K1 Tl ctr=18.1*;KCNQ1 pot spec=-8.0;KCNQ2 pot conf=19.3*;Kir21 spec=-36.2;KCNQ2 W236L pot=i
S=c1[nH]c2cc(Cl)ccc2s1 | i | 18.2* | i | 552.5%* | CHO-K1 Tl ctr=10.3*;KCNQ1 pot spec=-12.2;KCNQ2 pot conf=54.0*;Kir21 spec=2.3*;KCNQ2 W236L pot=i
Cc1ccc(C(C)NC(=O)c2cc3cc(Br)ccc3oc2=N)cc1 (stereo not drawn) | i | . | . | .
Cc1cc(C)n(CCCNC(=O)c2ccc(C)c(S(=O)(=O)N3CCOCC3)c2)n1 | i | 0.61 | . | .
C/C(=N\NC(=S)NCCc1ccccc1)c1ccc(Cl)cc1Cl | i | 6.24* | i | i | CHO-K1 Tl ctr=11.5*;KCNQ1 pot spec=-25.0;KCNQ2 pot conf=-10.4;Kir21 spec=-23.8
C=CCn1c(SCc2ccccc2C#N)nnc1-c1cc(Br)ccc1O | i | . | i | i
COc1cccc(NC(=O)c2cccs2)c1 | i | 1.89 | . | .
CN1CCc2c(n(CC(O)CN(CCO)CCO)c3ccccc23)C1=O (stereo not drawn) | i | 0.46 | . | .
Cc1oc(-c2ccc(Cl)cc2)nc1CN1CCC(C(=O)NCCCN2CCOCC2)CC1 | i | 0.21 | . | .
Cc1cc(C)c(C(=O)C2OC(=O)C(C)(C)C(=O)C2(C)C)c(C)c1 (stereo not drawn) | i | 10* | i | i | CHO-K1 Tl ctr=6.5*;KCNQ1 pot spec=-15.5;KCNQ2 pot conf=2.7*;Kir21 spec=-39.8;KCNQ2 W236L pot=i
O=C(C1CC(=O)N(c2ccc3c(c2)OCCO3)C1)N1CCCC(C(F)(F)F)C1 (stereo not drawn) | i | 0.37 | . | .
Cc1ccc(NC(=O)c2ccccc2OCC(=O)c2ccccc2)cc1 | i | . | . | .
CCOc1ccc(OCCOC(=O)CNC(=O)c2ccc(Cl)cc2Cl)cc1 | i | . | . | .
CCC(C)NCCOCCOc1ccc(Cl)c2ccccc12 (stereo not drawn) | i | 0.24 | . | .
O=c1c2ccccc2[nH]c(=S)n1CCCN1CCC(Cc2ccccc2)CC1 | i | 2.21 | . | .
COc1ccc(Cl)cc1C(=O)OCC(=O)N(C)CC(=O)Nc1ccc(F)cc1 | i | 2.67 | . | .
CCN(CC)c1ccc(NC(=O)c2cccc(F)c2)c(C)c1 | i | 17.3* | i | i | CHO-K1 Tl ctr=-12.1;KCNQ1 pot spec=-7.5;KCNQ2 pot conf=48.9*;Kir21 spec=-24.9;KCNQ2 W236L pot=i
COc1ccc(-n2nc3c(c2NC(=O)c2cc4ccccc4o2)CS(=O)(=O)C3)cc1 | i | . | . | .
CC1CC1C(=O)NCCc1ccc(Cl)cc1 (stereo not drawn) | i | 0.51 | . | .
SMILES | KCNQ2 inh | KCNQ2 enhance | Kir21 conf inh | HEK293 Tl flux | others
Cc1ccc2nc(C)c3c(c2c1)SCC3 | i | . | . | .
C/C(=N\NC(=O)c1cccc(S(=O)(=O)N2CCCC2)c1)c1ccc(F)cc1 | i | 0.51 | . | .
CCCc1cc(=O)[nH]c(SCC(=O)c2cc(C)n(CC(F)(F)F)c2C)n1 | i | 6.41* | i | i | CHO-K1 Tl ctr=-13.3;KCNQ1 pot spec=74.1*;KCNQ2 pot conf=-15.6;Kir21 spec=-47.8
Cn1c(=O)cc(SCC(=O)NCC2CCCO2)c2ccc(Cl)cc21 (stereo not drawn) | i | 6.18* | i | i | CHO-K1 Tl ctr=-15.0;KCNQ1 pot spec=92.0*;KCNQ2 pot conf=-9.1;Kir21 spec=-49.8
Cc1ccc(C(=O)NC2CCCc3c2cnn3-c2ccc(F)cc2F)cn1 (stereo not drawn) | i | 1.8 | . | .
Fc1ccc(C2CCNCC2COc2ccc3c(c2)OCO3)cc1 (stereo not drawn) | -6.21* | -6.21 | 47.5%* | i
CS(=O)(=O)N1CCN(C(=O)Nc2ccccc2)CC1 | i | 0.31 | . | .
Cc1nc2ccccc2c(=O)n1/N=C/c1ccccc1OC(F)F | i | . | . | .
CCOc1ccc(C(C)=O)cc1CSc1nnnn1-c1ccc(O)cc1 | i | . | 62.0%* | i
CCc1cc2c(N3CCN(C(=O)c4ccco4)CC3)ncnc2s1 | i | 5.72* | i | i | CHO-K1 Tl ctr=-7.7;KCNQ1 pot spec=35.6*;KCNQ2 pot conf=-18.1;Kir21 spec=-38.8
CN1CCN(C(=O)/C(=C\c2cccnc2)NC(=O)c2cccc(Br)c2)CC1 | i | 0.36 | . | .
Cc1cccc(C(=O)NNC2=C(C(=O)C(F)(F)F)CCC2)c1O | i | 6.57* | i | i | CHO-K1 Tl ctr=-6.8;KCNQ1 pot spec=-16.4;KCNQ2 pot conf=32.9*;Kir21 spec=-43.6;KCNQ2 W236L pot=i
CCC(C(=O)OC(C)C(=O)Nc1ccc(Cl)cn1)c1ccccc1 (stereo not drawn) | i | . | 57.5%* | 68.5%*
COc1ccc(-n2cc(-c3ccccc3)c3c(NCCCN4CCOCC4)ncnc32)cc1 | i | . | . | .
COC(=O)c1cc(-c2cccs2)nn1-c1ccccc1 | i | 0.05 | . | .
Cc1c(C(=O)N(CCO)Cc2ccccc2)oc2c(F)cccc12 | i | 0.45 | . | .
COc1ccc(OC)c(NC(=O)C2CCCC2)c1 | i | 2.35 | . | .
CN1CCCN(C(=O)c2cccc3ccccc23)CC1 | i | 0.99 | . | .
Cc1ccccc1C(=O)Nc1ccccc1N1CCCCC1 | i | . | . | .
COCCNC(=O)CSc1n[nH]c(=O)n1CCc1ccccc1 | i | 0.26 | . | .
